Assay [1] is described as follows: inhibitors of TNFa-induced NFkB p65 translocation, primary screen, imaging, HUVEC, MLSMR starter and 10KST1 sets (AID 438;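 active = inhibition above 20% together with a positive visual image hit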;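 note: compound added about 3h40 before a 20 min TNFalpha stimulation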;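 for inhibition: signal is the nuclear over cytoplasmic p65 intensity ratio per well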). The conditions noted are these: HUVEC TNFa-induced p65 nuclear translocation; cell count: measured here: nuclei count (cytotoxicity indicator), at 2.08 µM; inhibition: at 2 µM, stronger effect = higher value, 0% TNFa-plus-vehicle, 100% no-TNFa wells.
A short description of assay [2]: inhibitors of mutant huntingtin aggregation, primary screen, imaging, exon1htt(103Q)mCFP cells, high-content imaging (AID 483;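 active = visual image review flags a hit and inhibition of aggregation exceeds 20%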;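 note: compound exposure lasted 3 days before fixation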;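 for nuclei count: percent of the per-plate median nuclei count of sample wells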). The note with it: exon1htt(103Q)mCFP cell line, aggregate imaging, at 2 µM; inhibition of aggregation: stronger effect = higher value; nuclei count: measured here: cell count, toxicity.
The nature of assay [3]: inhibitors of E-selectin induction by TNFa, primary screen, imaging, HUVEC, immunofluorescence, MLSMR starter and 10KST1 sets (AID 487;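 active = visually confirmed hit in the image check and inhibition above 20%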;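 for inhibition: signal is fraction of cell area covered by stained E-selectin grains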;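 for nuclei count: 100% = median nuclei count of all wells on the same plate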). The conditions noted are these: HUVEC TNFalpha-induced E-selectin immunofluorescence imaging, at 2 µM; inhibition: stronger effect = higher value; nuclei count: measured here: cell number, toxicity.
Assay [4] can be described thus: DUSP6 inhibitors restoring Erk phosphorylation by chemical complementation, primary imaging in DUSP6-transfected HeLa (AID 609;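 active = compounds giving at least 50% inhibition in the cell-based MKP-3 phosphatase rescue imaging test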;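 for inhibition: phospho-Erk level distribution per well compared with pooled transfected vehicle control wells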). The conditions noted are these: HeLa MKP-3 transfected, phospho-Erk imaging KS statistic, at 10 µM, cells stimulated with TPA for 15 min.
Assay [5] has as its target Dual specificity protein phosphatase 6 (Homo sapiens) (UniProt Q16828). Described as above. The note with it: HeLa MKP-3 transfected, phospho-Erk imaging KS statistic; at 10 µM; stronger effect = higher value; cells stimulated with TPA for 15 min.
The target of assay [6] is Voltage-gated potassium channel subunit beta-2 (Rattus norvegicus) (UniProt P62483). In words: KvBeta enzyme negative modulators, primary screen, biochemical, NADPH fluorescence (AID 622;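 active = fluorescence slope higher than the sample average by over 3 SD, cut at about -0.22 in these data, passing the limit was not always enough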;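 note: slope of raw intensity against log time taken from 70 to 1610 s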). The note with it: recombinant KvBeta, 4-cyanobenzaldehyde reduction, at 10 µM, stronger effect = higher value.
Sequence of Voltage-gated potassium channel subunit beta-2 (Rattus norvegicus) (P62483 whole entry, looked up): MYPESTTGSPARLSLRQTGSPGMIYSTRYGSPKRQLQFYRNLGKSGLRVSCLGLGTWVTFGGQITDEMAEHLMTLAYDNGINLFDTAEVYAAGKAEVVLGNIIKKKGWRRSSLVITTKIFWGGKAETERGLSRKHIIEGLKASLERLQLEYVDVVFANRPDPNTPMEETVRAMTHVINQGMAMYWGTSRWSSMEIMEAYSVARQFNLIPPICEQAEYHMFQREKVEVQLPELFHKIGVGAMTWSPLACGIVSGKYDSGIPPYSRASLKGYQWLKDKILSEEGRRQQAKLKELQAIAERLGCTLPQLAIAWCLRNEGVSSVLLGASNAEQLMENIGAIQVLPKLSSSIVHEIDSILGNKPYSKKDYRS
Assay [7] shares this target. In words: KvBeta positive modulators, primary screen, biochemical, NADPH fluorescence (AID 623;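 active = NADPH fluorescence slope more negative than the mean of all samples by about 3 SD, 99.7% confidence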;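 note: fluorescence intensity change per second fitted from 20 to 320 s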). The note with it: Recombinant KvBeta, NADPH fluorescence decrease slope, 10 min; at 10 µM; stronger effect = lower value.
Assay [8] addresses Alpha-2C adrenergic receptor (Homo sapiens) (UniProt P18825). Put plainly: modulators of alpha2C/GIRK thallium flux, primary screen, cell-based, HEK293 alpha2C/GIRK1/2 (AID 624;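 active = fluorescence slope after compound addition differing from the mean of all screened samples at 99.7% confidence, in either direction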;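 note: slope of fluorescence ratio to pre-addition baseline per second over 15 to 24 s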). The conditions noted are these: thallium flux BTC fluorescence, at 10 µM, actives lie on both sides.
The nature of assay [9]: inhibitors of larval lipid processing in zebrafish, primary screen, whole organism, PED6 fluorescence, gall bladder and intestine (AID 686;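 active = a full or partial loss of lipid-probe fluorescence in the fish gall bladder, intestine or both, judged by eye; inactive = no fluorescence loss, or compound toxic to the fish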;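 note: larvae 5 to 7 days old with five fish per well; signal comes from phospholipase A2 cleavage of quenched PED6 carried via bile; overnight exposure to compound and PED6 before scoring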). The note with it: Zebrafish larvae PED6 lipid processing, fluorescence scoring; screened at 20 µM (by protocol).
A short description of assay [10]: inhibitors of Chlamydomonas gravitaxis, primary screen, whole organism, Chlamydomonas reinhardtii, WT vs cilia-less mutant, absorbance, 96-well (AID 463189).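 Note: 0% = wild type cc124 cells in DMSO and 100% = ciliumless bld1 mutant cells.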 The conditions noted are these: OD600 absorbance, 2 days, at 10 µM, stronger effect = higher value.
Assay [11] is described as follows: inhibitors of Sendai virus-induced IRF3 signaling, primary screen, TLR/RLR signaling modifier project, cell-based, Sendai virus stimulus, luciferase, 10K MLSCN set (AID 602276;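 active = inhibition at or above 50% at 10 µM; inactive = inhibition below 50%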;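 note: firefly luciferase from ISG56 promoter only with Renilla not read in this screen; 0% = Sendai virus plus DMSO and 100% = medium plus DMSO without virus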). The note with it: HEK293 RL24 IRF3 luciferase reporter, at 10 µM, stronger effect = higher value. Background: In a reporter assay the amount or activity of a reporter protein is the signal.
Assay [12] in a line: inhibitors of poly I:C-induced TLR3 signaling, primary screen, cell-based, poly I:C stimulus, luciferase, 10K MLSCN set (AID 602277;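 active = inhibition of the reporter signal at or above 50%; inactive = inhibition below 50%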). The note with it: HEK293-TLR3 RL24 IRF3 luciferase reporter, at 10 µM, stronger effect = higher value.
The mark [13] stands for this setting: measured here: cell density z-score.
Setting [14] is: measured here: nuclear c-Myc green intensity z-score.
[15] abbreviates: measured here: nuclear pErk red intensity z-score, stronger effect = higher value.

Where “and” joins values, the source holds several entries; their conditions need not be identical. Equal values may be shown once. Some structures have more than one record in an assay (separate samples or runs), and their calls can disagree. Calls of active or inactive are those of the source.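 Rule for the calls, unless noted: active = inhibition at or above 50% relative to wild type and mutant plate controls; inactive = inhibition below 50%.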

Broadly, the inhibition is the relative decrease from the control value, in per cent.

Sequence of Dual specificity protein phosphatase 6 (Homo sapiens) (Q16828 whole entry, looked up): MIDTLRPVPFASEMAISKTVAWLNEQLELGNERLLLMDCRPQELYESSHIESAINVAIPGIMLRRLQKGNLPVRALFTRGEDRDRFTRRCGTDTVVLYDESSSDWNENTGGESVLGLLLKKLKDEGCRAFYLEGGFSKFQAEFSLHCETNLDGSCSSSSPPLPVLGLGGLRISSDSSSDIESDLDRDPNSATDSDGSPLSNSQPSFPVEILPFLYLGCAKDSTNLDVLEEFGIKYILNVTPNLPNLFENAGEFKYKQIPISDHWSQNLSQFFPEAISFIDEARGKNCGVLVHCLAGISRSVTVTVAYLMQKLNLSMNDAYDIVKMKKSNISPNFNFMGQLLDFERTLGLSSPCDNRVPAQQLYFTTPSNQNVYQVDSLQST
Sequence of Alpha-2C adrenergic receptor (Homo sapiens) (P18825 whole entry, looked up): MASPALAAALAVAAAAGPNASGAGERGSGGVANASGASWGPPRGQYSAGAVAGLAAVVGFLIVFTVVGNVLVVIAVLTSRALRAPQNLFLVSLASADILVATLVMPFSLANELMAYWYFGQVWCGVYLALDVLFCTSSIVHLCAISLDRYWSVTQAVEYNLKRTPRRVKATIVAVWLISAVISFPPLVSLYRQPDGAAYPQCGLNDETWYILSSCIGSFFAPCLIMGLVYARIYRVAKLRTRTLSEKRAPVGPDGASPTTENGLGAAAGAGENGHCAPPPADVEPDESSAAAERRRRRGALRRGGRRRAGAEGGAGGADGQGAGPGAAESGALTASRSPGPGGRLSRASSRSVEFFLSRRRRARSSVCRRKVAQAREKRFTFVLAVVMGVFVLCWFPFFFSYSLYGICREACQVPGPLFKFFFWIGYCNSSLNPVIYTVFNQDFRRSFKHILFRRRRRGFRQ

For the compound `Cc1nc2c(c(=O)n1CC1CCCO1)c1nc3ccccc3nc1n2CC(C)C` (stereo not drawn), the cell count in [1] is 460. Also, the inhibition was -4.3% (inactive) in [1]; -42.3% (inactive) in assay [3]; 9.42% (inactive) in assay [5]; 0.529% (inactive) in [10]; 20.9% (inactive) in assay [11]; 22.8% (inactive) in assay [12]. In addition, the inhibition of aggregation in assay [2] is 12.6% (inactive). The nuclei count worked out at 107% in [2] and 96.8% in assay [3]. Moreover, the z-score in assay [4] (setting [13]) is 1.43; in [4] (setting [14]) it was 1.1; in [4] (setting [15]), -2.3. Further, the fluorescence slope in assay [6] is -0.449 (inactive). Besides, the NADPH fluorescence slope in assay [7] was -6.4e-05 (inactive). Also, in assay [8], the slope was 0.00602 (inactive). Also, the call in assay [9] was inactive.
Turning to `Cc1nc2sccn2c(=O)c1CCN1CCC(=C(c2ccccc2)c2ccc(F)cc2)CC1`, in [1], the cell count is 635. Further, the inhibition was -7.7% (inactive) in assay [1]; -100% (inactive) in assay [3]; 17.3% (inactive) in assay [5]; 24.7% (inactive) and 164% (active) in assay [10]; 18.4% (inactive) in assay [11]; 19.4% (inactive) in [12]. Besides, the inhibition of aggregation in [2] was 5% (inactive). Besides, the nuclei count in assay [2] is 114%; in [3], 123%. Further, the z-score in assay [4] (setting [13]) was -1.15; in assay [4] (setting [14]), 0.767; in [4] (setting [15]), 0.616. Further, the fluorescence slope in assay [6] is -0.433 (inactive). Besides, the NADPH fluorescence slope in assay [7] was -1.2e-05 (inactive). For the same compound, the slope in assay [8] is 0.00383 (inactive). The compound was classed as inactive in [9].
Turning to `C[C@@H]1C[C@H]2[C@@H]3C[C@H](F)C4=CC(=O)C=C[C@]4(C)[C@@]3(F)[C@@H](O)C[C@]2(C)[C@@]1(O)C(=O)COC(=O)C(C)(C)C`, the cell count in [1] stood at 563. The inhibition is 1.4% (inactive) in [1]; -36.8% (inactive) in assay [3]; 5.42% (inactive) in [5]; -9.6% (inactive) in assay [10]; 2.87% (inactive) in assay [11]; 35.9% (inactive) in assay [12]. The inhibition of aggregation in [2] was -3% (inactive). Besides, the nuclei count was determined as 51.7% in assay [2] and 92.6% in [3]. The z-score in assay [4] (setting [13]) is 0.404; in assay [4] (setting [14]), -0.122; in [4] (setting [15]), -1.39. The fluorescence slope in [6] was -0.475 (inactive). In assay [7], the NADPH fluorescence slope is -6.6e-05 (inactive). Also, the slope in [8] is 0.00583 (inactive). Moreover, the result in assay [9] was inactive.
For the compound `Cn1c(=O)n(CCC(=O)O)c2ccccc21`, the cell count in assay [1] was 429. The inhibition was -3.4% (inactive) in assay [1]; -65.4% (inactive) in assay [3]; -9.7% (inactive) in [5]; 1.78% (inactive) in assay [10]; 16.2% (inactive) in assay [11]; 22.9% (inactive) in assay [12]. Further, the inhibition of aggregation in assay [2] was 7.9% (inactive). For the same compound, the nuclei count in [2] was determined as 96.9%; in assay [3] it was 159%. The z-score in assay [4] (setting [13]) was -0.862; in assay [4] (setting [14]) it was -1.01; in assay [4] (setting [15]) it was 0.787. Besides, the fluorescence slope in assay [6] is -0.405 (inactive). The NADPH fluorescence slope in assay [7] is -5.3e-05 (inactive). The slope in assay [8] was 0.00491 (inactive). In addition, the compound was classed as inactive in [9].
Consider `Cc1cc(C)nc(NC(=O)c2ccc(OC(C)C)cc2)n1`, for which, in assay [1], the cell count is 520. In addition, the inhibition in assay [1] was -2.7% (inactive); in [3], -53% (inactive); in assay [5], 17% (inactive); in assay [10], -2.45% (inactive); in assay [11] it was -1.16% (inactive); in [12] it was -12.9% (inactive). Also, the inhibition of aggregation in [2] was -1.7% (inactive). For the same compound, the results for the nuclei count in assay [2] and in assay [3] were 110% and 123%, respectively. Further, the z-score in assay [4] (setting [13]) was 0.524; in [4] (setting [14]), 1.41; in [4] (setting [15]) it was -0.231. Also, in assay [6], the fluorescence slope was -0.449 (inactive). In addition, the NADPH fluorescence slope in [7] is -4.9e-05 (inactive). For the same compound, the slope in assay [8] is 0.00572 (inactive). Besides, the result in assay [9] was inactive.
As for `O=C(NC1CCS(=O)(=O)C1)N1CCCCC1` (stereo not drawn), the cell count in [1] is 486. Also, the inhibition was 0.6% (inactive) in assay [1]; -68.8% (inactive) in assay [3]; 1.6e-07% (inactive) in assay [5]; -28.4% (inactive) in [10]; 11.2% (inactive) in assay [11]; 18.8% (inactive) in assay [12]. Also, the inhibition of aggregation in [2] was -3.3% (inactive). The nuclei count in assay [2] stood at 106%; in assay [3] it was 126%. The z-score was -0.342 in assay [4] (setting [13]), 1.35 in assay [4] (setting [14]) and 0.612 in assay [4] (setting [15]). For the same compound, in assay [6], the fluorescence slope was -0.485 (inactive). For the same compound, the NADPH fluorescence slope in assay [7] is -6.6e-05 (inactive). The slope in assay [8] was 0.00544 (inactive). Further, the compound was called inactive in [9].
With `C/C=C(/C(=C/C)c1ccc(O)cc1)c1ccc(O)cc1`, the cell count in assay [1] turned out to be 603. Further, the inhibition is -14.5% (inactive) in assay [1]; -76% (inactive) in [3]; 13.3% (inactive) in [5]; 25.6% (inactive) in [10]; 8.63% (inactive) in [11]; 33.1% (inactive) in assay [12]. Moreover, the inhibition of aggregation in assay [2] is 10.1% (inactive). For the same compound, the nuclei count in [2] stood at 112%; in assay [3], 132%. Moreover, the z-score in assay [4] (setting [13]) was -0.991; in assay [4] (setting [14]) it was -0.543; in assay [4] (setting [15]), 0.777. Also, the fluorescence slope in assay [6] is -0.459 (inactive). Moreover, the NADPH fluorescence slope in assay [7] is -5.4e-05 (inactive). Besides, the slope in assay [8] is 0.00464 (inactive). Moreover, in assay [9], the compound was called inactive.
Regarding `CC(=O)OCC(=O)[C@H]1CC[C@H]2[C@@H]3CCC4=CC(=O)CC[C@]4(C)[C@H]3CC[C@]12C`, the cell count in assay [1] was 599. Moreover, the inhibition was -7.8% (inactive) in [1]; -142% (inactive) in assay [3]; 11.3% (inactive) in assay [5]; 6.25% (inactive) in assay [10]; -2.65% (inactive) in assay [11]; 25.6% (inactive) in [12]. In addition, in assay [2], the inhibition of aggregation was -27.4% (inactive). The nuclei count in assay [2] worked out at 83.1%; in [3], 132%. Moreover, the z-score in assay [4] (setting [13]) was -1.17; in assay [4] (setting [14]) it was 0.0337; in [4] (setting [15]), 1.04. Moreover, the fluorescence slope in assay [6] is -0.472 (inactive). Moreover, the NADPH fluorescence slope in [7] is -1.7e-05 (inactive). In [8], the slope is 0.00411 (inactive). In assay [9], the call was inactive.
Consider `COc1ccc(C2CC(=O)C(C=NCCN3CCOCC3)=C(O)C2)cc1` (stereo not drawn), for which, in assay [1], the cell count was 379. Besides, the inhibition in assay [1] was -8.5% (inactive); in assay [3] it was -118% (inactive); in [5], -5.62% (inactive); in assay [10], 7.09% (inactive); in assay [11], 14.9% (inactive); in assay [12], 20.5% (inactive). Further, the inhibition of aggregation in assay [2] is 0.1% (inactive). Besides, the nuclei count is 106% in assay [2] and 138% in assay [3]. Further, the z-score in assay [4] (setting [13]) is 0.329; in [4] (setting [14]), 0.663; in assay [4] (setting [15]), -0.587. Moreover, the fluorescence slope in assay [6] was -0.354 (inactive). The NADPH fluorescence slope in [7] is 9.4e-06 (inactive). Besides, the slope in assay [8] was 0.00492 (inactive). In addition, the compound was called inactive in assay [9].

These data come from PubChem BioAssay.
